Our source for the growth values is PubChem BioAssay (NCI).

SMILES strings stand for the structures. Compounds without any hit were thinned out: in the full panel of roughly 83,000, 20% have a hit.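 Values shown are percent growth following 48 h exposure of cells in 96-well plates to a single concentration of compound; below 10 was considered active.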 Active and inactive are the calls of the source.

The assay relates to NCI-H460 lung. Briefly: NCI-60 one-dose screen, 48 h (100 = growth as untreated, 0 = no growth, -100 = all killed). To be noted: 10 µM unless noted.
On to `O=C1COCCN1c1ccc(NCc2cn(C(=O)c3ccc(Cl)cc3)c3ccccc23)cc1`, for which the growth is 14.9% (inactive).

For the molecule `COc1ccc(-c2cnc3ccccc3n2)cc1`, the growth was 101% (inactive).

As to `CCOC(=O)C1=C(N)Oc2c(sc3c(C)cccc23)C1c1ccc(OC)cc1` (stereo not drawn), the growth is 21.9% (inactive).

As for `FC(F)(F)c1cc(Nc2ccc3c(OCCCN4CCOCC4)cccc3n2)ccc1Cl`, the growth is 17.3% (inactive).

As to `COc1cc(C(=O)c2cc(C)c3[nH]c4ccc(O)cc4c3c2C)cc(OC)c1OC`, the growth was 8.93% (active).

On to `Cc1ccc(C(=O)N/N=C/c2cccc(Oc3ccccc3)c2)cn1`, for which the growth is 33.3% (inactive).

`CC(=O)CC(c1cccs1)c1c(-c2ccccc2)[nH]c2ccccc12` (stereo not drawn): the growth is 98.4% (inactive).

On to `NC(=O)C1(Nc2ccc(Br)cc2)CCCC1`, for which the growth was 110% (inactive).

`COc1ccc(-c2c(C(=O)NS(C)(=O)=O)n(Cc3cccc(C(F)(F)F)c3)c3ccccc23)cc1`: the growth is 89.7% (inactive).

`O=C1NC(=O)C(c2ccccc2)(c2ccccc2)N1Cc1cn(-c2c3ccccc3nc3ccccc23)nn1`: the growth was 74.1% (inactive).

In the case of `CCCCn1c(-c2ccc(C(=O)O/N=C(\N)c3ccc(OC)cc3)cc2)nc(-c2ccccc2)c1-c1ccccc1`, the growth is -32.3% (active).

In the case of `COc1cc(Nc2nc(NCCN)nc3cc[nH]c(=O)c23)cc(OC)c1`, the growth is 96.9% (inactive).

Consider `COc1ccc(-c2[nH]c3ccc(OC)cc3c2/C=C(\C#N)S(=O)(=O)c2ccccc2)cc1`, for which the growth was 4.64% (active).

Consider `COc1ccc(C2=Nn3c(nnc3-c3cc(Cl)cc(Cl)c3Cl)SC2)cc1`, for which the growth was -18.9% (active).

With `COc1ccc(C(=S)N2CCN(c3cccc(C)c3)CC2)cc1OC`, the growth was 51.8% (inactive).

In the case of `COc1cc(CCCO)c(OC)c(OC)c1OC`, the growth is 108% (inactive).

Consider `O=C(Nc1nc2ccc(F)cc2s1)c1cccnc1Nc1ccc(Cl)cc1Cl`, for which the growth was 5.22% (active).

For the molecule `Cc1cccc2c3c(sc12)C(c1ccc(F)cc1)C(C#N)=C(N)O3` (stereo not drawn), the growth was 3.07% (active).

Regarding `BrCCCc1n(Cc2ccc3ccccc3c2)c2ccccc2[n+]1Cc1ccc2ccccc2c1`, the growth was -88.4% (active).

Consider `CCOC(=O)Cn1c(C)c(/C=N/NC(=O)c2cc3c(ccc4ccccc43)o2)c2ccccc21`, for which the growth is 5.99% (active).

On to `CCOC(=O)c1sc2ncc(-c3ccc(OC)cc3)n2c1C`, for which the growth is 103% (inactive).

With `O=c1c2cccc(F)c2sc2c(NCCCNCCO)nc3ccccc3c12`, the growth was -40.4% (active).

With `CNCCCNc1nc2ccccc2c2c(=O)c3cc(F)ccc3sc12`, the growth was -52.9% (active).

Take `CC(=O)OC[C@H]1OC(Sc2sc(C(=O)c3ccc(Cl)cc3)c(N)c2-c2nc3ccccc3s2)[C@H](OC(C)=O)[C@@H](OC(C)=O)[C@@H]1OC(C)=O` (stereo partly drawn): the growth was 67.5% (inactive).

For the molecule `OC(c1ccccc1)C(NC(Cc1ccccc1)c1ccccc1)c1ccccc1` (stereo not drawn), the growth is 91.7% (inactive).

Consider `CCOC(=O)c1cn2ncnc(Oc3ccc(NC(=O)NCCN(C)C)c(Cl)c3)c2c1C`, for which the growth was 103% (inactive).

Take `Cc1nc2ccccc2c(/C=C/c2ccccc2)c1C(=O)/C=C/c1ccc(C(F)(F)F)cc1`: the growth was -71.6% (active).

`Cc1[nH]c(C(=O)Nc2ccc(C(=O)NCCN)cc2OC(C)C)c(Cl)c1Cl`: the growth was -55.2% (active).

As to `CN1CCN(c2ccc(-c3cnc4c(-c5csc6ccccc56)cnn4c3)cc2)CC1`, the growth was -78.2% (active).

`c1ccc(-c2nc3sc(-c4ccccc4)cn3n2)cc1`: the growth was 93.3% (inactive).

Turning to `COc1c(B(O)O)cc(F)cc1-c1nc2ccc3[nH]ncc3c2c2c1CCCC2`, the growth is 5.46% (active).

On to `CNCCCC12CCC(c3ccccc31)c1ccccc12`, for which the growth was 97.3% (inactive).

On to `C=C1C(=O)O[C@H]2[C@H]1CC/C(COC(=O)C(C)c1ccc(CC(C)C)cc1)=C\CC[C@@]1(C)O[C@@H]21` (stereo partly drawn), for which the growth was 37.9% (inactive).

With `CC1=C(C)C(=O)C(Nc2cccc(C(=O)OC(C)(C)C)c2)=C(Br)C1=O`, the growth was 99.7% (inactive).

Take `COc1ccc(C2CC(c3ccc(Nc4ccnc5cc(Cl)ccc45)cc3)=NN2C=O)cc1` (stereo not drawn): the growth was 80.2% (inactive).

Regarding `Cc1nc(NC(=O)COc2ccc(/C=C3\Cc4ccc(Cl)cc4C3=O)cc2)sc1C`, the growth was 101% (inactive).

As to `Cc1ccc2c(-c3cc(-c4ccccc4)nc(N)c3C#N)cc(=O)oc2c1`, the growth is 101% (inactive).

Take `CN(C)c1ccc(/C=N\Nc2cc(=O)[nH]c3ccc(Cl)cc23)cc1`: the growth is 102% (inactive).
